Laboratory results published in PubChem BioAssay AID1578 (Sanford-Burnham Center for Chemical Genomics, 2009).
Where “and” joins values, the source holds several entries; their conditions need not be identical. Equal entries are not always repeated. Hit rate of the full screen: of about 290,000 compounds, about 3,000 (1%) were called active. Rule as the data show it: active = inhibition mostly above about 36% (no sharp cut-off); inactive = mostly below about 34%. Only a selection was taken, and actives are over-represented in it overall.

Test: NOD1 signaling inhibitors, primary screen, cell-based, luminescence, uHTS (AID 1578);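 also: HEK-293T reporter cells stimulated with the NOD1 agonist gamma-tri-DAP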
Conditions: NOD1-driven NF-kB luciferase reporter cells, at 4 µM, hits give high values
For `CCN(CC)C(=O)c1oc2ccc(S(=O)(=O)N3CCCCCC3)cc2c1C`, the inhibition was 20.9% (inactive).
With `CC(OC(=O)c1ccccc1O)C(=O)Nc1ccc(Cl)cn1` (stereo unspecified) the inhibition was -43.7% (inactive).
With `CCc1ccc(CN2CCC(C(=O)Nc3ccc(Oc4ccccc4)nc3)CC2)o1` the inhibition was 32.5% (inactive).
For `COc1ccc2c(=O)c(Oc3ccc(C(=O)O)cc3)c(C(F)(F)F)oc2c1`, the inhibition was 47.7% (active).
With `CCc1cc2c(=O)n(Cc3ccccc3)c(SC3CCOC3=O)nc2s1` (stereo unspecified) the inhibition was -29.3% (inactive).
For `O=C(CSc1nc2ccccc2o1)Nc1nc2ccccc2s1`, the inhibition was 25.3% (inactive).
With `Cc1ccc(/C=C2\C(=O)Nc3ccccc32)o1` the inhibition was -9.5% (inactive).
With `COc1cccc(OCC(O)CN2CCN(c3ccccc3)CC2)c1` (stereo unspecified) the inhibition was 2.2% (inactive) and -2.1% (inactive).
In the case of `C[n+]1c2n(c3ccccc31)N=C(c1ccccc1)CS2`, the inhibition is reported as 5% (inactive) and 22.1% (inactive).
With `COc1ccccc1C1C(C#N)=C(N)N(c2cccnc2)C2=C1C(=O)CC(C)(C)C2` (stereo unspecified) the inhibition was -21.9% (inactive).
In the case of `COc1ccc(NC(=O)c2ccc(C(=O)c3ccccc3)o2)cc1`, the inhibition is reported as -21.8% (inactive).
With `CN(Cc1cccs1)c1nc(-c2cccnc2)nc2ccccc12` the inhibition was -37.4% (inactive).
In the case of `CNC(=S)Nc1cccc2[nH]ncc12`, the inhibition is reported as -6.5% (inactive).
In the case of `Cc1ccc2[nH]c3c(c2c1)CCCC3NC(=O)CCl` (stereo unspecified), the inhibition is reported as 70% (active).
In the case of `COc1ccc(/C=C/c2ccc3cccc(O)c3n2)cc1Br`, the inhibition is reported as 6.9% (inactive).
With `CCOC(=O)c1ccccc1NC(=O)c1cn(-c2ccc(OC)cc2)c(=O)c2ccccc12` the inhibition was 73.4% (active).
In the case of `O=[N+]([O-])c1ccc(C2Nc3cccc4cccc(c34)N2)cc1`, the inhibition is reported as 25.1% (inactive).
In the case of `O=P(c1ccccc1)(c1ccccc1)C1CCCO1` (stereo unspecified), the inhibition is reported as 4.7% (inactive).
For `CCCc1cc(=O)[nH]c(SCC(=O)NCCC2=CCCCC2)n1`, the inhibition was -16.8% (inactive).
With `CCOC(=O)CCCCCN(Cc1ccccc1)S(=O)(=O)c1ccc([N+](=O)[O-])cc1` the inhibition was -22.1% (inactive).
In the case of `O=C(CCn1c2c(c3ccccc31)CCCC2)NNC(=O)c1ccccc1Cl`, the inhibition is reported as -15.4% (inactive).
For `COc1ccc(NS(=O)(=O)c2ccc3oc4ccccc4c3c2)cn1`, the inhibition was 56.6% (inactive).
For `CCN(CCCNC(=O)CN1C(=O)COc2ccccc21)c1cccc(C)c1`, the inhibition was 14.9% (inactive).
For `O=S(=O)(Nc1cccc(-c2cn3cccnc3n2)c1)c1ccc(F)cc1`, the inhibition was -1.4% (inactive).
For `O=C(/C=C/c1cccnc1)/C=C/c1cccnc1`, the inhibition was 49.7% (active).
For `COc1ccc(OC)c(NC(=O)c2cc(-c3cc(C)ccc3O)n[nH]2)c1`, the inhibition was 3.5% (inactive).
For `CCOC(=O)C(=Cc1ccc(F)cc1)C(=O)OCC`, the inhibition was 31.2% (inactive).
For `CCCCN(C(=O)/C=C/c1ccc(OCC(C)C)c(OCC)c1)c1c(N)n(CCC)c(=O)[nH]c1=O`, the inhibition was -20.9% (inactive).
For `Clc1ccc(NNc2ccnc3cc(Cl)ccc23)cc1`, the inhibition was -35.6% (inactive).
In the case of `CC(C)CC(=O)NC(NC(=S)Nc1sc2c(c1C#N)CCCC2)C(Cl)(Cl)Cl` (stereo unspecified), the inhibition is reported as 64.5% (active).
For `CCSC1=C(C#N)C2(CCCCC2)C(C#N)C(=O)N1` (stereo unspecified), the inhibition was -3.2% (inactive).
For `C(=N\Nc1nc(N2CCCC2)nc(N2CCCC2)n1)/c1ccccc1OCc1ccccc1`, the inhibition was 7.9% (inactive).
For `O=C(c1cc2sccc2n1Cc1ccccc1)N1CCc2ccccc21`, the inhibition was -5.9% (inactive).
In the case of `Cc1ccc(NC(=O)c2cncc(Br)c2)nc1`, the inhibition is reported as -55.8% (inactive).
In the case of `CNC(=O)COC(=O)c1ccc(OCC(=O)Nc2ccccc2OC)c(OC)c1`, the inhibition is reported as -18.6% (inactive).
In the case of `Cn1c(SCC(=O)NC(=O)CN2CCCC2=O)nnc1-c1ccc(F)cc1`, the inhibition is reported as -11.6% (inactive).
For `CCOP(=O)(OCC)C(NC(C)=O)C(=O)c1ccccc1` (stereo unspecified), the inhibition was -30.2% (inactive).
With `CCn1ncc(NC(=O)Nc2cccc(C(F)(F)F)c2)c1C(N)=O` the inhibition was -12.4% (inactive).
With `CCN(CC)C(=O)CSc1n[nH]c(=S)n1N` the inhibition was -12.5% (inactive).
For `O=[N+]([O-])c1cccc(/C=C/c2nc[nH]c2[N+](=O)[O-])c1`, the inhibition was -10.5% (inactive).
With `CC(=C/c1ccc(C(C)C)cc1)/C=N/NC(=O)CSc1ccccn1` the inhibition was -42.7% (inactive).
With `COc1ccc(Cl)cc1NC(=O)CN1C(=O)CSC1=O` the inhibition was -3.2% (inactive).
With `C=CCOc1ccc2ccccc2c1/C=N/O` the inhibition was -6.7% (inactive).
In the case of `COc1cc2c(cc1OC)CN(C(=O)CSc1nc(C)cc(C)c1C#N)CC2`, the inhibition is reported as 54.2% (active).
For `CN1CCN(c2nc(-c3ccccc3)cc(C(F)(F)F)n2)CC1`, the inhibition was -26.3% (inactive).
With `Cc1cc(C(=O)N/N=C/c2ccc([N+](=O)[O-])cc2)c2ccccc2n1` the inhibition was 8.1% (inactive).
With `CCN(CC)C(=S)SC1CCCCN(C(=O)c2ccccc2)C1=O` (stereo unspecified) the inhibition was 65.6% (active).
In the case of `CCOC(=O)N1CCC(N(CCN(C)C)C(=S)Nc2cc(C)cc(C)c2)CC1`, the inhibition is reported as -15.3% (inactive).
For `CCC/C(C)=C/c1ccc(CC)cn1`, the inhibition was 12.7% (inactive).
With `Cc1cccc(C)c1NC(=O)C(C)N1CCCC1` (stereo unspecified) the inhibition was 5.2% (inactive).
For `CC(=O)n1cc(N(C(=O)CCl)c2ccc(Cl)cc2)c2ccccc21`, the inhibition was 14.2% (inactive).
For `CC(C)c1ccccc1NC(=O)COC(=O)c1c2c(nc3ccccc13)CCN(Cc1ccccc1)C2`, the inhibition was 29.8% (inactive).
For `O=C(c1ccc(Cl)cc1)N1CCCCC(Sc2nnc(-c3ccc4c(c3)OCO4)o2)C1=O` (stereo unspecified), the inhibition was 57.8% (active).
With `CCC(C)C(NC(=O)CCC(=O)OCC(=O)[C@@]1(O)CCC2[C@@H]3CCC4=CC(=O)C=C[C@]4(C)C3[C@@H](O)C[C@@]21C)C(=O)O` (stereo partly specified) the inhibition was -4.9% (inactive).
With `O=C1c2ccccc2NC(c2cccs2)N1NS(=O)(=O)c1ccccc1` (stereo unspecified) the inhibition was -22.6% (inactive).
In the case of `CCSc1nnc(NC(=O)c2ccc(Br)s2)s1`, the inhibition is reported as -37.5% (inactive).
For `O=C1COc2ccc(C(=O)COC(=O)CCc3ccc(S(=O)(=O)N4CCOCC4)cc3)cc2N1`, the inhibition was 1.2% (inactive).
With `CCOC(=O)N1CCN(C(=O)c2ccc(Cn3c(=S)[nH]c4cc(OCC)c(OCC)cc4c3=O)cc2)CC1` the inhibition was 19.9% (inactive).
With `COc1ccc(-c2cc(-c3ccccc3)nc(SC(C)C(=O)O)c2C#N)cc1` (stereo unspecified) the inhibition was -21.4% (inactive).
In the case of `c1csc(-c2csc3ncnc(NCCCN4CCOCC4)c23)c1`, the inhibition is reported as 30.7% (inactive).
With `Cc1c(-c2ccccc2)sc2nc[nH]c(=S)c12` the inhibition was -35.9% (inactive).
